Source: the supplement of paper PMC8047044
Where a name gives a salt, the structure may show the parent alone.

Tests used:
Neuro-2a [1] = test: neurite formation score, plate-normalized to DMSO control mean 5.04 (score (0-8 scale)); higher = more or longer neurites; details: 1 µM
Procedure: (§1)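 Neuro-2a mouse neuroblastoma cells in PLL-coated 96-well plates were pre-treated for 1 h in DMEM(+) with each kinase inhibitor at 1 µM, then switched to serum-free DMEM(-) with inhibitor to induce neurite outgrowth and fixed about 2-3 h later. Three blinded observers scored neurite formation from 0 (no neurites) to 8 (long neurites on almost all cells).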

Neuro-2a [2] = test: as above; details: 0.1 µM
Procedure: as §1, with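 “at 0.1” for “at 1”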

| SMILES | neurite formation score (Neuro-2a [1]) | neurite formation score (Neuro-2a [2]) |
| --- | --- | --- |
| CNC(=O)c1c(F)cccc1Nc1nc(Nc2cc3c(cc2OC)CCN3C(=O)CN(C)C)nc2[nH]ccc12 | 4.96 | 4.58 |
| N#CCNC(=O)c1ccc(-c2ccnc(Nc3ccc(N4CCOCC4)cc3)n2)cc1 [CYT387 sulfate salt] | 4.69 | 4.92 |
| CN1CC[C@H](c2c(O)cc(O)c3c(=O)cc(-c4ccccc4Cl)oc23)[C@H](O)C1 [Flavopiridol hydrochloride] | 4.47 | 3.76 |
| NC(=O)c1ncn([C@@H]2O[C@H](CO)[C@@H](O)[C@H]2O)c1N | 4.57 | 5.54 |
| Oc1cccc(-c2nc(N3CCOCC3)c3oc4ncccc4c3n2)c1 [PI-103 Hydrochloride] | 4.69 | 5.25 |
| Cc1csc(-c2nnc(Nc3ccc(Oc4ncccc4-c4ccnc(N)n4)cc3)c3ccccc23)c1 | 3.36 | 4.58 |
| CCc1cnn2c(NCc3ccc[n+]([O-])c3)cc(N3CCCC[C@H]3CCO)nc12 | 3.14 | 3.42 |
| COc1cc(OC)c(/C=C/S(=O)(=O)Cc2ccc(OC)c(NCC(=O)O)c2)c(OC)c1 | 0.908 | 3.04 |
| O=C1c2ccccc2-c2n[nH]c3cccc1c23 | 4.02 | 3.92 |
| Clc1ccc(Nc2nnc(Cc3ccncc3)c3ccccc23)cc1 [Vatalanib (PTK787) 2HCl] | 3.91 | 3.71 |
| COc1ccc(Cl)cc1NC(=O)Nc1cc(C)nc2ccccc12 | 3.91 | 5.04 |
| CCOc1cc(N2CCC(O)CC2)ccc1Nc1ncc2c(n1)N(C)c1ccccc1C(=O)N2C | 4.69 | 4.92 |
| CCN1CCN(Cc2ccc(-c3cc4c(N[C@H](C)c5ccccc5)ncnc4[nH]3)cc2)CC1 | 2.57 | 4.54 |
| Nc1ncnc2c1c(-c1cnc3[nH]ccc3c1)nn2C1CCCC1 | 3.21 | 4.42 |
| Cn1cc(/C=C2\C(=O)Nc3cccnc32)c2ccccc21 | 4.54 | 4.08 |
| O=C1C(c2c(O)[nH]c3ccccc23)=Nc2ccccc21 [Indirubin] | 4.88 | 4.42 |
| CN(C)CCCn1cc(C2=C(c3c[nH]c4ccccc34)C(=O)NC2=O)c2ccccc21 | 5.24 | 5.54 |
| CC[C@H](CO)Nc1nc(NCc2ccccc2)c2ncn(C(C)C)c2n1 [Roscovitine (Seliciclib,CYC202)] | 4.57 | 4.38 |
| CS(=O)(=O)N1CCN(Cc2cc3nc(-c4cccc5[nH]ncc45)nc(N4CCOCC4)c3s2)CC1 [GDC-0941 dimethanesulfonate] | 2.8 | 2.09 |

| SMILES | neurite formation score (Neuro-2a [1]) | neurite formation score (Neuro-2a [2]) |
| --- | --- | --- |
| c1cncc(CN2CCC(n3ncc4c(N5CCOCC5)nc(-c5ccc6[nH]ccc6c5)nc43)CC2)c1 | 1.54 | 0.751 |
| O=C(NCc1cccc(O)c1)Nc1nc(-c2ccncc2)cs1 | 5.02 | 5.25 |
| Cc1cc2c(F)c(Oc3ncnn4cc(OC[C@@H](C)OC(=O)[C@H](C)N)c(C)c34)ccc2[nH]1 | 3.57 | 4.04 |
| Cn1c(=O)n(-c2ccc(C(C)(C)C#N)cc2)c2c3cc(-c4cnc5ccccc5c4)ccc3ncc21 | 2.9 | 5.21 |
| CNC(=O)c1cc(COc2nnc(Nc3ccc(Cl)cc3)c3ccoc23)ccn1 [Telatinib (BAY 57-9352)] | 4.96 | 4.92 |
| O=C1NC(=O)/C(=C\c2ccc3nccnc3c2)S1 | 4.14 | 5.09 |
| Cc1ccc(NC(=O)c2ccc(CN3CCN(C)CC3)cc2)cc1Nc1nccc(-c2cccnc2)n1 [Imatinib (STI571)] | 4.54 | 1.42 |
| COc1cc2ncnc(Nc3ccc(F)c(Cl)c3)c2cc1NC(=O)/C=C/CN1CCCCC1 | 4.9 | 4.88 |
| CSc1cccc(Nc2ncc3cc(-c4c(Cl)cccc4Cl)c(=O)n(C)c3n2)c1 |  | 3.92 |
| CCn1cc(-c2ccnc3[nH]c(-c4cccc(CN(C)C)c4)cc23)c(-c2ccc(NC(=O)N(C)C)cc2)n1 | 4.69 | 5.25 |
| Nc1cc(N)c(N)cc1N [FAK Inhibitor 14] | 4.54 | 4.08 |
| N#Cc1c(Oc2ccc(F)c(NC(=O)Cc3cccc(C(F)(F)F)c3)c2)ccc2nc(NC(=O)C3CC3)sc12 |  | 4.54 |
| FC(F)c1nc2ccccc2n1-c1nc(N2CCOCC2)nc(N2CCOCC2)n1 | 4.24 | 4.21 |
| NC1(c2ccc(-c3nc4ccn5c(=O)[nH]nc5c4cc3-c3ccccc3)cc2)CCC1 [MK-2206 dihydrochloride] | 4.24 | 4.71 |
| O=C1NC(=O)C(c2cnc3ccccn23)=C1c1cn2c3c(cc(F)cc13)CN(C(=O)N1CCCCC1)CC2 | 3.47 | -0.576 |
| CCOc1cc2ncc(C#N)c(Nc3ccc(OCc4ccccn4)c(Cl)c3)c2cc1NC(=O)/C=C/CN(C)C [Neratinib (HKI-272)] | 3.47 | 5.09 |
| O=C(c1ccc(/C=C/c2n[nH]c3ccccc23)cc1)N1CCNCC1 | 6.02 | 1.92 |
| CO[C@H]1C[C@@H]2CC[C@@H](C)[C@@](O)(O2)C(=O)C(=O)N2CCCC[C@H]2C(=O)O[C@H]([C@H](C)C[C@@H]2CC[C@@H](OC(=O)C(C)(CO)CO)[C@H](OC)C2)CC(=O)[C@H](C)/C=C(\C)[C@@H](O)[C@@H](OC)C(=O)[C@H](C)C[C@H](C)/C=C/C=C/C=C/1C [Temsirolimus] | 4.24 | 4.21 |
